Measured values from PubChem BioAssay.
A number with no mark means an inactive call.

Test: cell viability in Huh7 cells, primary screen, cytotoxicity control for HCV replication inhibitor project, CellTiter-Glo luminescence, basal, 48 h (AID 1143);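 also: Huh7 hepatoma cells carrying a hepatitis C replication reporter with no stimulus; test concentration not given here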
Conditions: Huh7 HCV replicon, higher = more signal, called active from +8 up or from −8 down

| Compound | z-score |
| --- | --- |
| CCOC(=O)C[C@H]1[C@H](OC(=O)c2ccccc2-c2ccccc2)[C@@H](NC(=O)c2ccc3ccccc3c2)c2cc(OCCCO)ccc2N1C(=O)c1ccccc1 | -0.399 |
| O=C1OCCC=C[C@H]2OC34C=CCN(Cn5nnc6ccccc65)C(=O)[C@H]3N(CCCO)C(=O)[C@@H]4C12 (stereo not given in full) | -2.61 |
| O=C(C1N=C(c2ccc(OCCCO)cc2)N(c2ccccc2)O1)N1CCCCC1 (stereo not given) | -0.163 |
| CCCCC[C@H]1OC[C@@]23C=C(Br)[C@@H](CC12)[C@@]1(CO1)C3=O (stereo not given in full) | -0.473 |
| C=CC[C@]1(C(=O)N2CCCCC2)N=C(c2ccc(OCCCO)cc2)O[C@H]1c1ccccc1CN=[N+]=[N-] | -4.07 |
| COCCCNC(=O)[C@@H]1c2ccccc2C(=O)N(C(C)C)[C@H]1c1ccc(CO)cc1 | -0.293 |
| CCCCN1CC=CC23O[C@@H]4/C=C\CCC(C)OC(=O)C4[C@H]2C(=O)N(CCCO)[C@@H]3C1=O (stereo not given in full) | -0.183 |
| CN(C)C(=O)[C@]1(CCC(=O)OC(C)(C)C)N=C(c2ccc(OCCCO)cc2)O[C@@H]1c1ccccc1CN=[N+]=[N-] | -1.5 |
| C=CCNC(=O)[C@@H]1[C@H]2C(=O)O[C@H](c3ccccc3)[C@H](c3ccccc3)N2[C@H](c2ccc(OCCO)cc2)[C@@]12C(=O)N(C(=O)OCCOC)c1ccc(C#Cc3ccc(OC)cc3)cc12 | -2.81 |
| CCCN1C(=O)[C@@]2(Cc3ccccc31)N=C(c1ccc(OCCCO)cc1)O[C@H]2c1ccccc1 | -3.36 |
| CC1CC/C=C\[C@H]2OC34C=CCN(Cc5ccccc5)C(=O)[C@H]3N(C(CO)C(C)C)C(=O)[C@@H]4C2C(=O)O1 (stereo not given in full) | -0.0399 |
| C=C(COC)/C(=C/C[C@H](OC(=O)c1ccncc1)c1ccc(CO)o1)c1cnc2ccccc2c1 | 0.114 |
| COc1ccc(C#Cc2ccc3c(c2)[C@]2(C(=O)N3)[C@H](c3ccc(O)cc3)N3[C@H](c4ccccc4)[C@H](c4ccccc4)OC(=O)[C@H]3[C@@H]2C(=O)Nc2nc3ccccc3s2)cc1 | -1.62 |
| [N-]=[N+]=Nc1ccccc1C[C@@]1(C(=O)N2CCOCC2)N=C(c2ccc(OCCCO)cc2)O[C@@H]1c1ccccc1 | -4.54 |
| C=C[C@@H](CO)N(Cc1ccc(OC)cc1)S(=O)(=O)c1ccc(Br)cc1 | -3.07 |
| COc1ccc(CCNC(=O)[C@@]2(Sc3ccc(C)cc3)CC(=O)N(Cc3ccccc3C(F)(F)F)[C@@H]2c2ccc(CO)cc2I)cc1 | -1.53 |
| CCOC(=O)C[C@H]1[C@H](OC(=O)c2ccccc2-c2ccccc2)[C@@H](NC(=O)c2ccc3ccccc3n2)c2cc(OCCCO)ccc2N1C(=O)Cc1ccc(OC)cc1 | -0.109 |
| C=CCN1Cc2ccccc2[C@@H]2OC(c3ccc(OCCCO)cc3)=N[C@]2(CC=C)C1=O | -2.51 |

| Compound | z-score |
| --- | --- |
| O=C(Cc1ccccc1)[C@H]1C2C=CCCC(c3ccccc3)=C2CN1Cc1ccccc1 (stereo not given in full) | -0.408 |
| C=CC[C@@]1(C(=O)NCCCOC)N=C(c2ccc(OCCCO)cc2)O[C@@H]1c1ccccc1N=[N+]=[N-] | -2.67 |
| COc1cccc(C)c1NC(=O)O[C@H]1[C@H](OC(=O)Nc2ccc3c(c2)OCO3)[C@@H](OC(=O)Nc2ccc3c(c2)OCO3)[C@@H](OC)O[C@@H]1CO | -1.19 |
| C=CCC(OC(C)=O)[C@@H]1[C@@H](N(Cc2ccc(-c3ccccc3)cc2)C(=O)c2ccc(-c3ccccc3)cc2)c2cc(OCCCO)ccc2N1C(=O)c1ccc2ccccc2c1 (stereo not given in full) | 0.39 |
| COC(=O)C(CC#Cc1ccc2c(c1)[C@]1(C(=O)N2)[C@H](c2ccc(O)cc2)N2[C@H](c3ccccc3)[C@H](c3ccccc3)OC(=O)[C@H]2[C@@H]1C(=O)NC[C@H](O)c1ccccc1)C(=O)OC | -0.075 |
| COc1cccc(C)c1NC(=O)O[C@H]1[C@H](OC(=O)Nc2ccccc2-c2ccccc2)[C@H](OC(=O)Nc2ccccc2-c2ccccc2)[C@@H](OC)O[C@@H]1CO | -3.45 |
| CCCCC(CC)C(O)C1C=CC2C(=O)N(c3ccccc3)C(=O)C2N1Nc1ccccc1F (stereo not given) | -2.32 |
| C=CC[C@]1(C(=O)N2CCOCC2)COC(c2ccc(OCCCO)cc2)=N1 | -2.76 |
| CCOC(=O)C[C@H]1[C@H](OC(=O)Cc2ccc3c(c2)OCO3)[C@@H](NC(=O)C2CCCCC2)c2cc(OCCCO)ccc2N1C(=O)c1ccccc1 | -0.0136 |
| O=C1O[C@@H](c2ccccc2)[C@@H](c2ccccc2)N2[C@@H](c3ccc(O)cc3)[C@]3(C(=O)Nc4ccc(C#CCCO)cc43)[C@@H](C(=O)N3CCN(c4ncccn4)CC3)[C@H]12 | -1.28 |
| O[C@@H](Cc1ccccc1)[C@@H](/C=C/C1CC1)N(CC#Cc1ccccc1)Cc1ccccc1Br | -1.72 |
| CCCC1(C(=O)OC)C=C2C(=C(C)C(=O)C2C)CN1 (stereo not given) | 0.442 |
| O=C1C2C=CC(C(O)c3ccco3)N(Nc3ccccc3F)C2C(=O)N1c1ccccc1 (stereo not given) | 0.761 |
| COc1ccc([Si](C)(C)[C@@H]2[C@@H](CCO)O[C@]3(C(=O)N(Cc4ccccc4)c4ccc(N5C(=O)c6cccc7cccc5c67)cc43)[C@H]2C)cc1 | -4 |
| CC(C)=C1C(=O)C(c2ccccc2)=C2CN3C(=O)N(CCc4ccccc4)C(=O)[C@]3(Cc3ccc(C(F)(F)F)cc3)[C@H]21 | -0.28 |
| CCCCCN1CC=CC23O[C@@H]4/C=C\CCC(C)OC(=O)C4[C@H]2C(=O)N(C(CO)C(C)C)[C@@H]3C1=O (stereo not given in full) | 0.209 |
| COC(=O)[C@@]1(Cc2ccc(OC)cc2)[C@H]2c3cc(C(=O)N4CCCC4)n(CCO)c3C[C@H]2CN1C(=O)c1ccccc1 | -0.794 |
